Screens (PubChem BioAssay)
Marburg entry inh: inhibitors of Marburg virus binding or cell entry | Marburg virus pseudotyped entry inhibition, cell reporter | Potency, µM (top dose mostly 37.8 µM), most hits filed as inhibitors | actives 1.8% (n = 300,000) | AID 540276; calls by dose curve; tested in HEK293 cells
Vaccinia mCherry: vaccinia inhibition (mCherry reporter); Potency, µM (top dose mostly 36.5 µM), hits mostly inhibitors; actives 0.63% (n = 310,000); AID 720579; Vaccinia virus mCherry reporter infection, fluorescence; calls by dose curve; tested in A549 cells; further: nearly all actives have a fitted effect of over 35% in size
LASV entry inh: Lassa virus entry inhibition; Lassa virus pseudotype entry inhibition, cell reporter; Potency, µM (highest dose often 37.9 µM), hits mostly inhibitors; actives 1.2% (n = 300,000); AID 540256; calls by dose curve; tested in HEK293 cells; further: nearly all actives have a fitted effect of over 50% in size
Shiga inhibitor: blocks Shiga toxin action in Vero cells; actives 9.2% (n = 290,000); Vero cells, Shiga toxin protein synthesis inhibition reporter; inhibition, % at 38.7 µM; AID 2315; in the data active means inhibition mostly above about 28%, no sharp cut-off; inactive means mostly below about 43%
VACV Venus inh: inhibitors of vaccinia virus (Venus reporter) | Vaccinia virus Venus reporter expression, fluorescence | actives 0.46% (n = 330,000) | Potency, µM (doses to about 36.5 µM), actives largely listed as inhibitors; calls by dose curve; tested in A549 cells; further: nearly all actives have a fitted effect of over 30% in size
CHX counter: counter-screen hit for Shiga toxin inhibitors, cycloheximide. cell reporter, cycloheximide protein synthesis inhibition counterscreen. max response, %. actives 12% (n = 300,000); in the data active means max response mostly above about 13%, no sharp cut-off; inactive means mostly below about 14%; further: read at 38.3 µM for the half of the compounds with a filed dose
Large screens that a line does not name were inactive; ! = not active in a repeat. The full list was thinned out, with hits kept by preference.

CN(C)c1ccc(N/C=C/C(=O)c2ccc(F)cc2)cc1	Marburg entry inh inconclusive, LASV entry inh inconclusive, Shiga inhibitor 63, CHX counter 65 (no result: Vaccinia mCherry, VACV Venus inh)
O=C(CCn1c(=O)c2cccn2c2cccnc21)NCc1ccc(F)cc1	none (no result: Marburg entry inh, Shiga inhibitor, CHX counter)
COc1ccc2sc(C)cc(=O)c2c1	none (no result: Marburg entry inh, LASV entry inh, Shiga inhibitor, CHX counter)
COc1ccccc1CNC(=O)CCN1C(=O)c2ccccc2C1=O	none
CCCC1(C(=O)OC)NC(c2ccc(OC)c(OC)c2)C2C(=O)N(c3cccc(C(C)=O)c3)C(=O)C21 (centres undefined)	none
CCN(CC)CCCN1C(=O)C(=O)/C(=C(/O)c2ccc3c(c2)OCCO3)C1c1ccco1 (centres undefined)	Marburg entry inh inconclusive, CHX counter 46 (no result: Vaccinia mCherry, VACV Venus inh)
CC(=O)Oc1ccc(C(=O)Cc2ccc3ccccc3n2)c(O)c1C	Shiga inhibitor active, CHX counter 26 (no result: Vaccinia mCherry, VACV Venus inh)
COc1ccc(-n2c(SCC(=O)Nc3ccccc3C)nc(O)c(Cc3ccccc3)c2=O)cc1	none
O=C(c1ccc(-c2cccc(C(F)(F)F)c2)o1)N1CCOCC1	Marburg entry inh inconclusive, Shiga inhibitor 74, VACV Venus inh inconclusive, CHX counter 37 (no result: Vaccinia mCherry)
CCOc1cc(/C=N/NC(=O)Nc2ccccc2)ccc1O	Marburg entry inh inconclusive, LASV entry inh inconclusive, Shiga inhibitor 71.5, CHX counter 37.2
CCn1c(-c2ccc(F)cc2)cnc1SCC(=O)N1CCc2ccccc21	LASV entry inh inconclusive, Shiga inhibitor 96.7, CHX counter 34.1 (no result: Vaccinia mCherry, VACV Venus inh)
O=C(/C=C/c1ccccc1)NC(NC(=S)Nc1cccc(Cl)c1)C(Cl)(Cl)Cl (centres undefined)	Marburg entry inh inconclusive, LASV entry inh 9.2µM (no result: Vaccinia mCherry, VACV Venus inh)
Cc1ncc2c(c1CNS(=O)(=O)N(C)C)CCN(C(=O)/C=C/c1ccccc1F)C2	none (no result: Marburg entry inh, LASV entry inh, Shiga inhibitor, CHX counter)
CC1(C)CN(c2ccc(F)cc2)C1=O	Marburg entry inh inconclusive
CCOc1ccc2[nH]c(=O)c(CN(Cc3cccs3)Cc3nnnn3C(C)(C)C)cc2c1	Marburg entry inh inconclusive, LASV entry inh inconclusive
COc1ccc2c(c1)C(c1cccs1)=NNC(c1ccncc1)=N2	none (no result: Marburg entry inh, Vaccinia mCherry, LASV entry inh, VACV Venus inh)
CCCCC(=O)NCc1nc2cccnc2n1Cc1ccc(OC)cc1	none (no result: Marburg entry inh, Shiga inhibitor, CHX counter)
O=C(/C=C/c1c(F)cccc1Cl)NCCCN1CCOCC1	none (no result: Marburg entry inh, Vaccinia mCherry, LASV entry inh, VACV Venus inh)
O=C(Nc1ccc2oc(-c3ccccc3F)nc2c1)c1ncn[nH]1	Vaccinia mCherry inconclusive, Shiga inhibitor 80, CHX counter 52 (no result: LASV entry inh)
COc1ccc(/C=N/NC(=O)c2ccc3c(c2)OCO3)c(C(=O)O)c1OC	CHX counter 11 (no result: Marburg entry inh, Vaccinia mCherry, LASV entry inh, VACV Venus inh)
Cc1ccc(C)c(NC(=S)NC(NC(=O)/C=C/c2ccccc2)C(Cl)(Cl)Cl)c1 (centres undefined)	Marburg entry inh inconclusive, LASV entry inh 7.3µM (no result: Vaccinia mCherry, VACV Venus inh)
COc1nc(-c2ccccc2)ccc1-c1noc(-c2cccs2)n1	none (no result: Vaccinia mCherry, Shiga inhibitor, VACV Venus inh, CHX counter)
COc1ccc(-c2nc(-c3ccncc3)no2)c(OC)c1	Shiga inhibitor 110.0, CHX counter 61.3 (no result: Marburg entry inh, Vaccinia mCherry, LASV entry inh, VACV Venus inh)
CN(C)CCN(C(=O)COc1ccc(Cl)cc1)c1nc2cc3c(cc2s1)OCO3	CHX counter 21.9
O=C(NCC1CCCCN1)c1cc(OCC(F)(F)F)ccc1OCC(F)(F)F (centres undefined)	Marburg entry inh inconclusive, Vaccinia mCherry 35µM!, LASV entry inh inconclusive, VACV Venus inh 10µM!
COc1cccc(NC(=O)c2ccc(NC(=O)C(C)(C)C)cc2)c1	Marburg entry inh inconclusive, Shiga inhibitor 56, CHX counter 54
CC(=O)c1cccc(NC(=O)COC(=O)c2ccccc2C)c1	Marburg entry inh inconclusive, LASV entry inh inconclusive, Shiga inhibitor 110, CHX counter 62
Cc1cn2c(=O)cc(COc3ccccc3NC(=O)c3ccco3)nc2s1	none (no result: Shiga inhibitor, CHX counter)
C[C@@H]1CN([C@H](C)CO)C(=O)CCCn2nncc2CO[C@@H]1CN(C)S(=O)(=O)c1cccs1	none (no result: Marburg entry inh, LASV entry inh, Shiga inhibitor, CHX counter)
CCOc1cc(C2Nc3ccccc3C(=O)N2c2ccccc2)c(Br)cc1OCC(=O)O (centres undefined)	none
Cc1cc(C)c(S(=O)(=O)N/N=C/c2ccc3c(c2)OCO3)c(C)c1	CHX counter 14.2
C=CCn1cccc(C(=O)Nc2ccc(OCC)cc2)c1=O	LASV entry inh inconclusive, Shiga inhibitor 95, CHX counter 35
COc1ccc(S(=O)(=O)N2CCC(C(=O)Nc3cc(C(F)(F)F)ccc3Cl)CC2)cc1	Marburg entry inh inconclusive, Vaccinia mCherry inconclusive (no result: Shiga inhibitor, CHX counter)
O=C(/C=C\Nc1ccc2c(c1)OCO2)c1ccc2c(c1)OCO2	Marburg entry inh inconclusive, LASV entry inh inconclusive, Shiga inhibitor 94.6, CHX counter 29.2
COc1cccc(-c2noc(-c3cccs3)n2)c1	Marburg entry inh inconclusive, LASV entry inh inconclusive, Shiga inhibitor 54, CHX counter 39 (no result: Vaccinia mCherry, VACV Venus inh)
COc1ccc(N=Nc2c(C)[nH][nH]c2=O)cc1	Shiga inhibitor 103, CHX counter 35
COc1cc(/C=N/N2CCCCC2)cc([N+](=O)[O-])c1O	Marburg entry inh inconclusive
COc1cc(NC(=O)Cn2cnc(S(=O)(=O)N3CCOCC3)c2)cc(OC)c1OC	none
Oc1ccc(C2=NNC(c3ccc(O)cc3)=NN2)cc1	none
CCOC(=O)c1ccccc1NC(=O)CSc1nnc(COc2ccccc2)n1CC	none (no result: Vaccinia mCherry, VACV Venus inh)
O=C(NCc1ccco1)c1cc2cc3ccc(Cl)cc3nc2o1	Marburg entry inh inconclusive, Vaccinia mCherry inconclusive, LASV entry inh 18µM, VACV Venus inh inconclusive
COc1ccc(-c2nc3ccc(NC(=O)CO)cc3c(=O)n2Cc2cccc(Cl)c2)cc1COc1ccc(NC(C)=O)cc1	none (no result: Marburg entry inh, LASV entry inh, Shiga inhibitor, CHX counter)
Cc1ccc(S(=O)(=O)C2(S(=O)(=O)c3ccc(C)cc3)CC2)cc1	Marburg entry inh 11µM, LASV entry inh inconclusive
COc1cc(C2C(=O)c3ccccc3C2=O)ccc1O	CHX counter 59.1 (no result: Marburg entry inh, Vaccinia mCherry, LASV entry inh, Shiga inhibitor, VACV Venus inh)
CS(=O)(=O)NCc1nnc(SCc2c(F)cccc2Cl)o1	LASV entry inh inconclusive
O=C(COc1ccccc1)N=C1SC2CS(=O)(=O)CC2N1c1ccccc1F (centres undefined)	none
CCCCOc1ccc(N(CC(=O)NC(C)(C)CC)C(=O)CCC(=O)Nc2ccccn2)cc1	Marburg entry inh 8.9µM, LASV entry inh inconclusive
CCC(C(=O)Nc1cc(Cl)c(OC)cc1OC)c1ccccc1 (centres undefined)	Marburg entry inh inconclusive, LASV entry inh inconclusive
Cc1ccc(NC(=O)c2ccc3c(=O)n4c(nc3c2)CCC4)cc1S(=O)(=O)N(C)C	none (no result: Shiga inhibitor, CHX counter)
S=C(NCCc1ccccc1)N1CCN(C(c2ccccc2)c2ccccc2)CC1	Marburg entry inh inconclusive, LASV entry inh inconclusive
CC1=NN(c2ccccc2)C(=O)C1C=Nc1ccc(N(C)C)cc1 (centres undefined)	Shiga inhibitor 39, CHX counter 17
COc1ccc(NC(=O)Cn2c(=O)n(Cc3ccco3)c(=O)c3sc4ccccc4c32)cc1Cl	none (no result: Shiga inhibitor, CHX counter)
COc1ccc(NC2CCCN(C(=O)CN3CCOC3=O)C2)cc1 (centres undefined)	Shiga inhibitor 62, CHX counter 38 (no result: Marburg entry inh, Vaccinia mCherry, LASV entry inh, VACV Venus inh)
Clc1ccc(-c2nnc3n2CCCCC3)cc1	Marburg entry inh inconclusive
COc1ccc(CN2CCOc3ccc(C(O)c4cccnc4)cc3C2)c(F)c1 (centres undefined)	none (no result: Marburg entry inh, LASV entry inh, Shiga inhibitor, CHX counter)
C(=N\Nc1nc2ccccc2[nH]1)/c1cccc2nccnc12	Marburg entry inh inconclusive, Vaccinia mCherry inconclusive, LASV entry inh inconclusive, VACV Venus inh inconclusive, CHX counter 31
O=C(Nc1nccc(-c2cccs2)n1)c1ccccc1Cl	LASV entry inh inconclusive, Shiga inhibitor 53, CHX counter 32
